Measured values from PubChem BioAssay.
Calls of active or inactive are those of the source. Unless noted, how the calls were made is not given here.

Columns and labels:
[1] = anti-His antibody binders, primary screen, artefact control for SMM control protein annotation, biochemical, small-molecule microarray, 635 nm fluorescence (AID 1128); conditions: anti-His Alexa647 antibody binding, higher = more signal;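 further: score merges feature fluorescence with signal-to-noise for each printed compound spot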
[2] = test system: Human papillomavirus type 1a E7 protein (residues 1-88); assay: HPV1a E7 small-molecule binders, primary screen, biochemical, small-molecule microarray, residues 1-88, 635 nm (AID 1129); conditions: small-molecule microarray binding, fluorescence 635 nm; higher = more signal
[3] = target: Focal adhesion kinase 1 (Homo sapiens) (UniProt Q05397); assay: small-molecule microarray binders of FAK, primary screen, biochemical, 635/667 nm fluorescence, BSA, DTT (AID 1130); conditions: PTK2 binding, 635 nm fluorescence, higher = more signal;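 further: composite of spot emission at 667 nm and signal to noise over triplicate slides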
[4] = test system: Fibrinogen (Alexa647-labelled); assay: fibrinogen binders on compound microarrays, profiling panel, artefact control for SMM control-protein annotation, biochemical, small-molecule microarray, 635/667 nm fluorescence (AID 1131); conditions: fibrinogen-A647 binding fluorescence, higher = more signal;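 further: z-score merges 667 nm fluorescence with per-spot signal-to-noise over triplicate slides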
[5] = target: Follistatin (Homo sapiens) (UniProt P19883); assay: follistatin binders on small-molecule microarrays, primary screen, biochemical, small-molecule microarray, 635/667 nm fluorescence (AID 1132); conditions: FST binding, 635 nm fluorescence, higher = more signal
[6] = target: Fibroblast growth factor 2 (Homo sapiens) (UniProt P09038); assay: FGF2 binders on small-molecule microarrays, primary screen, biochemical, small-molecule microarray, 635/667 nm fluorescence (AID 1133); conditions: small-molecule microarray binding, FGF2, fluorescence 635/667; higher = more signal
[7] = mitochondrial membrane potential change in A549 cells, profiling panel, cell-based, JC-1 fluorescence, basal, 24 h, 100 nL (AID 1138); conditions: higher = more signal;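 further: A549 lung adenocarcinoma cells under basal conditions with no added stimulus; test concentration not given here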
Lefty1 = Lefty1 binders on small-molecule microarrays, primary screen, biochemical, small-molecule microarray, 635/667 nm fluorescence (AID 1139); conditions: small-molecule microarray binding, fluorescence 635/667; higher = more signal
[8] = test system: wheat germ agglutinin (Triticum aestivum), Alexa647-labelled; assay: wheat germ agglutinin binders on compound microarrays, profiling panel, artefact control for SMM control-protein annotation, biochemical, small-molecule microarray, 635/667 nm fluorescence (AID 1140); conditions: WGA-A647 binding, 635 nm fluorescence, higher = more signal;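 further: score merges 667 nm feature emission with signal to noise over triplicate slides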
[9] = target: Luciferin 4-monooxygenase (Photinus pyralis) (UniProt P08659); assay: firefly luciferase enzyme inhibitors, primary screen, biochemical, luminescence, purified enzyme, 2006 set (AID 1141); conditions: SteadyGlo luminescence, 30 min, higher = more signal, called active from +8 up or from −8 down;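 further: cell-free assay with purified firefly luciferase at 100 ng per well in PBS; test concentration not given here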
[10] = test system: Wnt5a (protein binding on small-molecule microarray); assay: Wnt5a binders on small-molecule microarray, primary screen, biophysical, 635/667 nm fluorescence (AID 1142); conditions: 635 nm fluorescence, higher = more signal;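 further: fluorescence read at 667 nm with signal to noise per printed feature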
[11] = cell viability in Huh7 cells, primary screen, cytotoxicity control for HCV replication inhibitor project, CellTiter-Glo luminescence, basal, 48 h (AID 1143); conditions: Huh7 HCV replicon, higher = more signal, called active from +8 up or from −8 down;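 further: Huh7 hepatoma cells carrying a hepatitis C replication reporter with no stimulus; test concentration not given here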
[12] = P. aeruginosa biofilm formation inhibitors, primary screen, PAO1 strain, BacTiter-Glo luminescence, LB-PBS (AID 1144); conditions: 12 h, higher = more signal
[13] = CREB reporter modulators without forskolin, primary screen, cell-based, PC12, CRE-LacZ reporter, unstimulated (AID 1145); conditions: no forskolin, luminescence, 4.5 h, higher = more signal, called active from +8 up or from −8 down
[14] = CREB reporter modulators under forskolin, primary screen, cell-based, PC12, CRE-LacZ reporter, forskolin-stimulated (AID 1146); conditions: luminescence, 4.5 h, higher = more signal, called active from +8 up or from −8 down;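 further: PC12 cells with 6xCRE LacZ reporter stimulated by forskolin 10 µM; beta-galactosidase reporter signal reflecting CREB driven transcription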
[15] = target: Streptavidin (Streptomyces avidinii) (UniProt P22629); assay: streptavidin binders on small-molecule microarray, primary screen, artefact control for SMM compound annotation, biophysical, 635/667 nm fluorescence (AID 1147); conditions: streptavidin binding, higher = more signal;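 further: signal reflects streptavidin binding to arrayed compounds as a control protein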
[16] = small-molecule binders of probe aInhba, primary screen, biochemical, small-molecule microarray, 635/667 nm fluorescence (AID 1148); conditions: higher = more signal;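 further: score merges 667nm spot fluorescence with signal-to-noise for antibody binding to printed compounds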
Torsin-1A (Homo sapiens) [17] = target: Torsin-1A (Homo sapiens) (UniProt O14656); assay: torsin A binders from cell lysate, primary screen, small-molecule microarray, wild-type, 635/667 nm (AID 1149); conditions: COS7 hTOR1A-WT lysate, 635 nm fluorescence, higher = more signal
Torsin-1A (Homo sapiens) [18] = target: Torsin-1A (Homo sapiens) (UniProt O14656); assay: small-molecule binders of mutant TOR1A in lysate, primary screen, cell lysate, small-molecule microarray, COS7 lysate, 635/667 nm fluorescence (AID 1150); conditions: COS7 hTOR1A mutant lysate, 635 nm fluorescence, higher = more signal;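 further: score pools 667 nm emission and signal to noise measuring lysate protein binding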
[19] = test system: Sonic hedgehog protein (Shh); assay: small-molecule binders of Shh protein, primary screen, biochemical, small-molecule microarray, 635/667 nm fluorescence (AID 1151); conditions: small-molecule microarray binding, 635 nm fluorescence; higher = more signal;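 further: Shh protein binding to compounds spotted on small-molecule microarray slides; score combines spot fluorescence intensity with signal-to-noise across triplicate slides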

Chain of Luciferin 4-monooxygenase (Photinus pyralis) (P08659 whole entry, looked up): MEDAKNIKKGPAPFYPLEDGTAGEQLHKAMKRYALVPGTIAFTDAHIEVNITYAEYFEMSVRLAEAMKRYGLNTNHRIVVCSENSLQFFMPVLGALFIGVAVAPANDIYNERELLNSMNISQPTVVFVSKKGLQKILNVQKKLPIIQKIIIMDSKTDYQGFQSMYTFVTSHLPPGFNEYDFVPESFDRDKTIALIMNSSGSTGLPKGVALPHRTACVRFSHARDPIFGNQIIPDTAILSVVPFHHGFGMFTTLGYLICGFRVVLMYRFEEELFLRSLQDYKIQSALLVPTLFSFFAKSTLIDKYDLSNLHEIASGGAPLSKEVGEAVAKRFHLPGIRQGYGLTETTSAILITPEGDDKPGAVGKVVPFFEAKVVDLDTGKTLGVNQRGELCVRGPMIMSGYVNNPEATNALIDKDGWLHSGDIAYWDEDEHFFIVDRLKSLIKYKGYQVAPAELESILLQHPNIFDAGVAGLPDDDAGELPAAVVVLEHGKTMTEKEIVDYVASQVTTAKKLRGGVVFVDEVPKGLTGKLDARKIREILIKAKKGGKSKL
Chain of Focal adhesion kinase 1 (Homo sapiens) (Q05397 whole entry, looked up): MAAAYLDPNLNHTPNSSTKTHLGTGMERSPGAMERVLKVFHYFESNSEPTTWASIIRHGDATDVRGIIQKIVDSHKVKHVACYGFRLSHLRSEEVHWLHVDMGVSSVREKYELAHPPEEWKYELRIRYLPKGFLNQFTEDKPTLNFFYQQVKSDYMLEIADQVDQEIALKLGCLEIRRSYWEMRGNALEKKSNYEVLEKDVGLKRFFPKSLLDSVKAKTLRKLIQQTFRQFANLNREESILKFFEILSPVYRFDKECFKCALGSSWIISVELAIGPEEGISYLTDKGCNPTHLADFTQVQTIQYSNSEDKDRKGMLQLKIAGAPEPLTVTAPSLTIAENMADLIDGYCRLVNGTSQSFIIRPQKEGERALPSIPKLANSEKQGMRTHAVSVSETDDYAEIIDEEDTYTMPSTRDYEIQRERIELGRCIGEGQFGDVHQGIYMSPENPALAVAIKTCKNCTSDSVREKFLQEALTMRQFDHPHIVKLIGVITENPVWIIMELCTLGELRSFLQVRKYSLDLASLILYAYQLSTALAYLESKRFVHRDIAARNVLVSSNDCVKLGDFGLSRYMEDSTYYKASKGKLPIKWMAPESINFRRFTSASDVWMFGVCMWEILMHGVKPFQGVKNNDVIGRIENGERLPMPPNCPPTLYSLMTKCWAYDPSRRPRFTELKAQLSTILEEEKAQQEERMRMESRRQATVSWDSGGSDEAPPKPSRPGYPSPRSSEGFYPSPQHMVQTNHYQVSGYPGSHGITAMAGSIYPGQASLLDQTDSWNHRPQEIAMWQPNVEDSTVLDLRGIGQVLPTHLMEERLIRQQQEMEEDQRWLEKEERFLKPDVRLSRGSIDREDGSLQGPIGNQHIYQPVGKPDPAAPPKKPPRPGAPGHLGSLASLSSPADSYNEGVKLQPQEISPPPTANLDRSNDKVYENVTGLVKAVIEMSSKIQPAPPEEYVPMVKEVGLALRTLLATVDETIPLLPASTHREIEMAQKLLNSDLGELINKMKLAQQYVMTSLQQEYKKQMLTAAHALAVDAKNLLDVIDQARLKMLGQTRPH
Chain of Fibroblast growth factor 2 (Homo sapiens) (P09038 whole entry, looked up): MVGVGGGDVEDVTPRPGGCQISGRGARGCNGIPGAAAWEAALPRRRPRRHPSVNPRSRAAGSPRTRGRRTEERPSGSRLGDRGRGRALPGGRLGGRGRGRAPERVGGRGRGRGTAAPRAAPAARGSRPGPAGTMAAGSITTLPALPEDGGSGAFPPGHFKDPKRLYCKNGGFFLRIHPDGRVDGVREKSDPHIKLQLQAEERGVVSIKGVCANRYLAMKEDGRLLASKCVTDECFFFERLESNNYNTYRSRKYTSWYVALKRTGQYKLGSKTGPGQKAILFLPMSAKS
Chain of Streptavidin (Streptomyces avidinii) (P22629 whole entry, looked up): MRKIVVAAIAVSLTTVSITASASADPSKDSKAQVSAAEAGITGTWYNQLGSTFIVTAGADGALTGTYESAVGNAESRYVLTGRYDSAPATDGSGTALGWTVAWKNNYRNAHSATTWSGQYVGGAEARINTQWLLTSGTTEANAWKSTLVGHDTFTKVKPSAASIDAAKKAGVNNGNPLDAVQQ
Chain of Follistatin (Homo sapiens) (P19883 whole entry, looked up): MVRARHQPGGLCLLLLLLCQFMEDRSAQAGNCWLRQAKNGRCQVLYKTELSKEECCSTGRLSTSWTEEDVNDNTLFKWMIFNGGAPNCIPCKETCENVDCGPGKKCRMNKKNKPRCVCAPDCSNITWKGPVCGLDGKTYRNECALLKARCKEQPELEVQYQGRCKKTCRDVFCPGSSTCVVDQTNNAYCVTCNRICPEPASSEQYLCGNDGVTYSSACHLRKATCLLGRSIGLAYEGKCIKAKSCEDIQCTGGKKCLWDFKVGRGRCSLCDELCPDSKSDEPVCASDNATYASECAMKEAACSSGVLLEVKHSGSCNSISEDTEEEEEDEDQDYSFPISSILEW
Chain of Torsin-1A (Homo sapiens) (O14656 whole entry, looked up): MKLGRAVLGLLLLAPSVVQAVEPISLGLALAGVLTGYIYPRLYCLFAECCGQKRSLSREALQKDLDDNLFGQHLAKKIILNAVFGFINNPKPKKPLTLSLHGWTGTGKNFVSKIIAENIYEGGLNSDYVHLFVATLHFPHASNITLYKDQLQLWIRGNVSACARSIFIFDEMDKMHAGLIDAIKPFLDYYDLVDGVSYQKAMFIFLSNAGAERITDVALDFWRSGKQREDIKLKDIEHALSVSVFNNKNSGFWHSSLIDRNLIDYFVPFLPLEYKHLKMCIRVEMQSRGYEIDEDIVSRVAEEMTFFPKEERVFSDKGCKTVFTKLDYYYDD

| SMILES | composite z-score [1] | composite z-score [2] | composite z-score [3] | composite z-score [4] | composite z-score [5] | composite z-score [6] | z-score [7] | composite z-score (Lefty1) | composite z-score [8] | z-score [9] | composite z-score [10] | z-score [11] | z-score [12] | z-score [13] | z-score [14] | composite z-score [15] | composite z-score [16] | composite z-score (Torsin-1A (Homo sapiens) [17]) | composite z-score (Torsin-1A (Homo sapiens) [18]) | composite z-score [19] |
| --- | --- | --- | --- | --- | --- | --- | --- | --- | --- | --- | --- | --- | --- | --- | --- | --- | --- | --- | --- | --- |
| CCOC(=O)C[C@H]1[C@H](OC(=O)c2cc3ccccc3oc2=O)[C@@H](NC(=O)c2ccccc2)c2cc(OCCCO)ccc2N1C(=O)c1ccccc1 | 0.29 | 0.828 | 0.138 | 0.37 | 0.744 | 1.18 | -0.816 | 0.443 | 0.0432 | 0.713 (inactive) | 0.315 | -2.83 (inactive) | 0.311 (inactive) | 3.75 (inactive) | -0.0599 (inactive) | 0.289 | -0.113 | 0.575 | 0.347 | 0.696 |
| COc1cc2c(cc1O)C(C1CC1)N(Cc1cccc(OC(F)(F)F)c1)CC2 (stereo not given) | -0.144 | -0.922 | -0.662 | -1.03 | 0.167 | 0.357 | -1.46 | -0.255 | -0.181 | 0.187 (inactive) | 0.0616 | -3.88 (inactive) | 0.73 (inactive) | -0.581 (inactive) | 0.0388 (inactive) | -0.41 | -0.285 | -0.0876 | 0.315 | 0.908 |
| CC1CC/C=C\[C@H]2OC34C=CCN(c5ccc(Cl)cc5)C(=O)[C@H]3N(C(C)CO)C(=O)[C@]4(C)C2C(=O)O1 (stereo not given in full) | -0.984 | -1.5 | -0.177 | -0.173 | -0.954 | -1.06 | 0.798 | -0.847 | 0.429 | -1.14 (inactive) | -0.304 | 0.0276 (inactive) | 0.2 (inactive) | -0.0859 (inactive) | 0.325 (inactive) | -0.367 | -0.401 | -0.979 | -1.5 | -0.374 |
| [N-]=[N+]=NCc1ccccc1[C@@H]1OC(c2ccc(OCCCO)cc2)=N[C@]1(CCS(=O)(=O)c1ccccc1)C(=O)O | 0.843 | 0.843 | 0.809 | 0.839 | 0.0575 | -0.517 | -0.586 | 0.381 | 1.17 | -5.21 (inactive) | 0.132 | 0.0514 (inactive) | -0.127 (inactive) | 1.06 (inactive) | -0.0084 (inactive) | 0.659 | -0.0589 | 0.134 | 1.09 | -1.42 |
| CC(C)NC(=O)[C@@]1(c2ccc([N+](=O)[O-])cc2)CC(=O)N(C2CCCCC2)[C@@H]1c1ccc(CO)cc1 | 2.4 | 1.17 | 0.959 | 0.729 | 1.28 | 0.584 | 0.438 | 1.29 | 0.965 | 1.46 (inactive) | 0.34 | -2.26 (inactive) | -0.177 (inactive) | 1.09 (inactive) | -0.0351 (inactive) | 0.119 | -0.12 | 0.574 | 0.5 | 1.68 |
| COc1ccc(CCNC(=O)[C@@]2(Sc3ccc(C)cc3)CC(=O)N(Cc3ccccc3C(F)(F)F)[C@@H]2c2ccc(CO)cc2I)cc1 | 2.42 | 0.0953 | -0.326 | 0.685 | -0.706 | -0.512 | 1.56 | -1.63 | 0.827 | -0.555 (inactive) | -0.0049 | -1.53 (inactive) | 1.02 (inactive) | 0.362 (inactive) | 2.7 (inactive) | -0.975 | 0.0714 | -1.13 | -0.702 | -0.649 |
| CC1CC/C=C\[C@H]2OC34C=CCN(c5ccc6ccccc6c5)C(=O)[C@H]3N(CCCO)C(=O)[C@@H]4C2C(=O)O1 (stereo not given in full) | 1.08 | -0.453 | -0.633 | -0.794 | -0.82 | -1.86 | -0.148 | -1.12 | -0.985 | -0.212 (inactive) | -1.1 | 0.0518 (inactive) | 1.57 (inactive) | 0.191 (inactive) | 0.234 (inactive) | -1.1 | -0.293 | -2.88 | -1.47 | -0.749 |
| CCOC(=O)C[C@H]1[C@H](OC(=O)c2ccccc2-c2ccccc2)[C@@H](NC(=O)c2ccc3ccccc3n2)c2cc(OCCCO)ccc2N1C(=O)Cc1ccc(OC)cc1 | -0.186 | 0.511 | 0.0434 | 0.47 | 0.248 | 0.268 | 0.397 | 0.577 | 0.509 | 0.43 (inactive) | 0.0204 | -0.109 (inactive) | 0.485 (inactive) | 1.03 (inactive) | 0.349 (inactive) | -0.0997 | 0.0442 | 0.253 | 0.0746 | 0.336 |
| C=CCNC(=O)[C@@H]1[C@H]2C(=O)O[C@H](c3ccccc3)[C@H](c3ccccc3)N2[C@H](c2ccc(OCCO)cc2)[C@@]12C(=O)N(C(=O)OCCOC)c1ccc(C#Cc3ccc(OC)cc3)cc12 | 0.81 | 1.16 | 0.066 | 0.785 | 1.27 | 0.93 | -1.41 | 0.901 | 0.939 | -0.728 (inactive) | 0.0609 | -2.81 (inactive) | 0.543 (inactive) | 0.476 (inactive) | -0.222 (inactive) | 0.613 | 0.0497 | 0.105 | -0.0165 | 1.88 |
| COCCOC(=O)N1C(=O)[C@@]2(c3cc(C#CC4=CCCCC4)ccc31)[C@H](c1ccccc1OCCO)N1[C@H](c3ccccc3)[C@H](c3ccccc3)OC(=O)[C@H]1[C@@H]2C(=O)N1CCN(c2ncccn2)CC1 | 0.624 | 1.15 | 0.732 | 0.635 | 0.76 | 0.779 | -1.05 | 0.772 | 0.343 | -1.47 (inactive) | 0.471 | -4.96 (inactive) | -1.23 (inactive) | -1.28 (inactive) | -0.752 (inactive) | 0.407 | 0.181 | 0.0128 | 0.202 | 0.942 |
